Growth data for 8 compounds are collected here from PubChem BioAssay (NCI).

Structures are written as SMILES. The panel holds about 83,000 compounds, 20% with a hit somewhere; the sample as a whole holds those more often.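 Note: values are percent growth. 100 is the growth of untreated cells, values between 100 and 0 indicate rising inhibition; between -100 and 0 indicates cell death.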 A number with no mark means an inactive call. The source made the active and inactive calls. How the source made its calls: active means growth percent below 10; inactive means the rest.

Test systems include DU-145 prostate; K-562 leukemia; MALME-3M melanoma; MDA-MB-231 breast; RXF 393 renal; SF-268 CNS; SF-539 CNS; UACC-257 melanoma; M14 melanoma; HCT-15 colon; HT29 colon; SNB-75 CNS; U251 CNS; PC-3 prostate; SK-MEL-5 melanoma; UACC-62 melanoma; LOX IMVI melanoma; SK-MEL-28 melanoma; SNB-19 CNS.
What all share (experiment): NCI-60 one-dose screen, 48 h (100 = growth as untreated, 0 = no growth, -100 = all killed)
What all share (conditions): 10 µM unless noted

As for `COc1ccc(/C=C/C(=O)c2ccc(NC(=O)CSc3nnc(-c4ccc(Cl)cc4)n3-c3ccccc3)cc2)cc1`, the growth was 106% in the assay on DU-145 prostate; 80.1% in the assay on K-562 leukemia; 118% in the assay on MALME-3M melanoma; 91% in the assay on MDA-MB-231 breast; 104% in the assay with RXF 393 renal; 96.1% with SF-268 CNS. Further, the growth in the assay with SF-539 CNS was 109%; in the assay with UACC-257 melanoma, 86.7%; in the assay on M14 melanoma, 91.9%; in the assay with HCT-15 colon, 80.5%; with HT29 colon, 98.7%; in the assay on SNB-75 CNS, 84.2%. In addition, the growth is 88.2% in the assay with U251 CNS; 84.5% in the assay on PC-3 prostate; 84.1% in the assay with SK-MEL-5 melanoma; 74.6% in the assay with UACC-62 melanoma; 105% in the assay with LOX IMVI melanoma; 104% in the assay with SK-MEL-28 melanoma.
With `COc1ccc2[nH]c(O)c(/C=c3/ccc4c(c3)N=C(c3ccc(F)cc3)N=4)c2c1`, the growth in the assay with DU-145 prostate is 67.6%; in the assay with K-562 leukemia, 57.7%; in the assay with MALME-3M melanoma, -18.6% (active); with MDA-MB-231 breast, 83.2%; with RXF 393 renal, 11.5%; in the assay with SF-268 CNS, 83.2%. Also, the growth is 80.3% with SF-539 CNS; 82.5% in the assay on UACC-257 melanoma; 68.4% with M14 melanoma; 50.1% with HCT-15 colon; 84.5% in the assay on HT29 colon; 87.1% with SNB-19 CNS. Moreover, the growth with U251 CNS was 42.1%; in the assay with PC-3 prostate, 47.4%; in the assay on SK-MEL-5 melanoma it was 61.5%; in the assay on UACC-62 melanoma it was 90.1%; in the assay with LOX IMVI melanoma, 16.3%; with SK-MEL-28 melanoma, 72.7%.
`CC(=O)[C@H]1CC[C@H]2[C@@H]3CC[C@H]4CC=CC[C@]4(C)[C@H]3CC[C@]12C`: the growth is 111% in the assay with DU-145 prostate; 84.9% in the assay on K-562 leukemia; 84% in the assay with MALME-3M melanoma; 99.4% in the assay with MDA-MB-231 breast; 98.2% in the assay with RXF 393 renal; 102% with SF-268 CNS. Further, the growth in the assay on SF-539 CNS is 91.6%; with UACC-257 melanoma it was 75.6%; with M14 melanoma, 90.3%; with HCT-15 colon it was 89.8%; in the assay with SNB-75 CNS, 74.1%; in the assay with SNB-19 CNS, 98.1%. Further, the growth with U251 CNS was 102%; in the assay on PC-3 prostate it was 58%; with SK-MEL-5 melanoma, 98.8%; in the assay on UACC-62 melanoma, 79.9%; in the assay on LOX IMVI melanoma it was 95.4%; in the assay on SK-MEL-28 melanoma, 89.1%.
On to `O=C1C(Cl)=C(N/N=c2/[nH][nH]/c(=N/NC3=C(Cl)C(=O)c4ccccc4C3=O)c3ccccc23)C(=O)c2ccccc21`, for which the growth was 108% in the assay on DU-145 prostate; 9.7% (active) in the assay on K-562 leukemia; 84.8% in the assay with MALME-3M melanoma; 42.8% in the assay on MDA-MB-231 breast; 73.7% in the assay on RXF 393 renal; 41.7% in the assay with SF-268 CNS. Besides, the growth with SF-539 CNS is 47.3%; with UACC-257 melanoma, 97.7%; in the assay on M14 melanoma it was 92.8%; in the assay with HCT-15 colon, 83.9%; in the assay with HT29 colon it was 102%; in the assay on SNB-19 CNS, 61.9%. Besides, the growth was 2.88% (active) in the assay with U251 CNS; 55.5% with PC-3 prostate; 62.6% with SK-MEL-5 melanoma; 25.7% in the assay with UACC-62 melanoma; 69.8% in the assay on LOX IMVI melanoma; 104% in the assay with SK-MEL-28 melanoma.
For the compound `CCCCCCCCNC(C)C(O)c1ccc(SC(C)C)cc1` (configuration not stated), the growth with DU-145 prostate is -25.5% (active); in the assay on K-562 leukemia, -59.8% (active); in the assay with MALME-3M melanoma it was -78% (active); in the assay on MDA-MB-231 breast, 89.7%; in the assay on RXF 393 renal, 37.5%; in the assay on SF-268 CNS, 34.9%. Further, the growth was 26.8% with SF-539 CNS; 56% with UACC-257 melanoma; -17.4% (active) in the assay on M14 melanoma; 14.8% with HCT-15 colon; -45.4% (active) in the assay on HT29 colon; 74.8% in the assay on SNB-75 CNS. Besides, the growth is 42.5% in the assay on U251 CNS; 7.49% (active) with PC-3 prostate; 68.4% in the assay on SK-MEL-5 melanoma; 92.7% in the assay on UACC-62 melanoma; -95.5% (active) in the assay on LOX IMVI melanoma; 74.3% with SK-MEL-28 melanoma.
Turning to `CCc1ccc(-c2ccc(NC3CCCCCC3)nn2)cc1S(N)(=O)=O`, the growth with DU-145 prostate is 114%; in the assay on K-562 leukemia, 112%; in the assay on MALME-3M melanoma it was 104%; with MDA-MB-231 breast, 109%; in the assay on RXF 393 renal, 115%; with SF-268 CNS, 117%. Also, the growth in the assay with SF-539 CNS was 98.9%; in the assay with UACC-257 melanoma it was 100%; with M14 melanoma, 104%; in the assay with HCT-15 colon, 96.4%; with HT29 colon, 91.3%; with U251 CNS it was 95.8%. Besides, the growth in the assay on PC-3 prostate is 94.4%; in the assay with SK-MEL-5 melanoma it was 98.5%; in the assay on UACC-62 melanoma, 97.8%; with LOX IMVI melanoma, 100%; in the assay on SK-MEL-28 melanoma, 105%.
Take `CC(C)CC(NC(=O)C(CCCN=C(N)N)NC(=O)OCc1ccccc1)C(=O)NC(CNC(=O)/C=C/c1ccccc1)C(C)C` (configuration not stated): the growth was 107% in the assay on DU-145 prostate; 92.3% with K-562 leukemia; 107% in the assay on MALME-3M melanoma; 109% in the assay on MDA-MB-231 breast; 107% with RXF 393 renal; 107% with SF-268 CNS. Moreover, the growth in the assay with SF-539 CNS was 96.4%; with UACC-257 melanoma it was 107%; in the assay with M14 melanoma it was 106%; with HCT-15 colon it was 96.5%; in the assay on HT29 colon, 109%; in the assay on SNB-19 CNS, 99.9%. For the same compound, the growth with U251 CNS was 106%; with PC-3 prostate it was 89.2%; with SK-MEL-5 melanoma, 106%; in the assay with UACC-62 melanoma it was 102%; in the assay with LOX IMVI melanoma it was 94.8%; with SK-MEL-28 melanoma, 93.5%.
As to `COc1cc(C)cc2oc3oc(=O)c(-c4csc(-c5cc6ccccc6oc5=O)n4)cc3c(=O)c12`, the growth with DU-145 prostate is 113%; in the assay with K-562 leukemia, 112%; in the assay on MALME-3M melanoma, 105%; in the assay with MDA-MB-231 breast it was 99.5%; with RXF 393 renal, 102%; in the assay on SF-268 CNS, 105%. Moreover, the growth with SF-539 CNS was 99.3%; in the assay on UACC-257 melanoma it was 115%; in the assay with M14 melanoma, 104%; with HCT-15 colon, 114%; with HT29 colon it was 110%; with U251 CNS, 110%. In addition, the growth in the assay with PC-3 prostate was 104%; in the assay with SK-MEL-5 melanoma, 99.9%; in the assay on UACC-62 melanoma, 99.2%; with LOX IMVI melanoma, 94.6%; with SK-MEL-28 melanoma, 109%.
